# Test results from PubChem BioAssay AID1578 (Sanford-Burnham Center for Chemical Genomics, 2009).
# Several values for one entry are separate records, joined by “and”; a condition that tells them apart may be missing. Identical values can stand only once. Hit rate of the full screen: of about 290,000 compounds, about 3,000 (1%) were called active. Cut-off read from the data, not from the text of the source: active = inhibition mostly above about 36% (no sharp cut-off); inactive = mostly below about 34%. Shown is part of a subset that was picked to be rich in actives.
# Test: inhibition of NOD1-driven NF-kB reporter – cell-based, luminescence, uHTS, primary screen (AID 1578);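 note: HEK-293T reporter cells stimulated with the NOD1 agonist gamma-tri-DAP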
# Conditions: NOD1-driven NF-kB luciferase reporter cells, at 4 µM, active compounds read high
row,SMILES,inhibition
1,CC1Cc2ccccc2N1C(=O)CSc1nnc2c(n1)[nH]c1ccccc12 (stereo not drawn),-0.9% (inactive)
2,CCOc1ccc(NC(=O)COC(=O)Cc2ccc(S(=O)(=O)N3CCOCC3)s2)cc1,5.1% (inactive)
3,O=C(NC1CCCCCCC1)c1cc(COc2ccc3ncccc3c2)on1,44.4% (active)
4,O=C(CN1CCCc2ccccc21)NC(=O)NCc1ccccc1,-4.3% (inactive)
5,CN(Cc1ccccc1)S(=O)(=O)c1ccc2c(c1)CCC(=O)N2,-21.5% (inactive)
6,CCOc1ccc2nc(NC(=O)CSc3nc4cccnc4n3C)sc2c1,-1% (inactive)
7,CSc1ccc(C(=O)C2CCCN(C(=O)c3ccc(C)nc3)C2)cc1 (stereo not drawn),-25.1% (inactive)
8,O=C(NCC1COc2ccccc2O1)C1CCCN(S(=O)(=O)c2cccc3cccnc23)C1 (stereo not drawn),22.5% (inactive)
9,O=C(c1ccccc1)N1CCCCC(S(=O)(=O)c2ccccc2)C1=O (stereo not drawn),19.8% (inactive)
10,O=C(c1cccc([N+](=O)[O-])c1)c1ccccn1,-6.3% (inactive)
11,CCC/C(O)=C1\C(=O)CCCC1=NCCc1c(C)[nH]c2ccc(OC)cc12,65.4% (active)
12,CS(=O)(=O)N1CCN(c2ccccc2NC(=O)c2cc(Br)ccc2Cl)CC1,-10.8% (inactive)
13,CCCCC1S/C(=N/N=C/c2ccc(OC)cc2)N(Cc2ccc(OC)cc2)C1=O (stereo not drawn),75.2% (active)
14,CC(=O)/C(=C/c1ccccc1)C(=O)Nc1ccccc1C,35.2% (inactive)
15,Fc1cccc2sc(Nc3nnc(-c4ccco4)o3)nc12,104% (active)
16,COC(=O)C1=C(C)Nc2c(c(=O)n(C)c(=O)n2C)C1c1ccc(C)cc1 (stereo not drawn),-27.5% (inactive)
17,Cc1cc(C(=O)O)sc1C,-16.5% (inactive)
18,COC(=O)N/N=C/c1cc(C)n(-c2ccc(F)cc2)c1C,-30% (inactive)
19,Cc1cc(Br)ccc1NC(=S)N1CCOCC1,-0.1% (inactive)
20,C=CCNC(=S)N/N=C/c1ccc(-c2ccc(Br)cc2)o1,-6.5% (inactive)
21,Cc1[nH]n(-c2cccc(Cl)c2)c(=O)c1-c1ccccc1,-18% (inactive)
22,CC(C)[C@@H]1COC(c2cccc(C3=N[C@H](C(C)C)CO3)n2)=N1,11.3% (inactive)
23,Cc1ccc(C(=O)Nc2ccc(-c3csc(C)n3)cc2)cc1,-53.9% (inactive)
24,Cn1nc([N+](=O)[O-])c(C(C#N)c2nc3ccccc3n2C)c(Cl)c1=O (stereo not drawn),23.7% (inactive)
25,CCNCc1cc(Cl)cc(OC)c1OC(C)C,17.6% (inactive)

row,SMILES,inhibition
1,CC(C)c1ccccc1NC(=O)COC(=O)c1c2c(nc3ccccc13)CCN(Cc1ccccc1)C2,29.8% (inactive)
2,CC(C)CCN1CCN(Cc2cccc3nonc23)CC1CCO (stereo not drawn),-23.9% (inactive)
3,COc1ccc(CCn2ccc(O)c(Cc3ccc(Cl)cc3Cl)c2=O)cc1OC,-2.8% (inactive)
4,CCN(Cc1cc2ccccc2[nH]c1=O)S(=O)(=O)c1ccc(OC)cc1,-5.3% (inactive)
5,CCCCOc1ccc(CSc2nc(C)[nH]c2[N+](=O)[O-])cc1[N+](=O)[O-],39.8% (active)
6,CC(=O)c1sc(Nc2nc3ccc(F)cc3s2)nc1C,-20.9% (inactive)
7,COc1cccc(-n2c(SCC#N)nnc2-c2cnccn2)c1,5.2% (inactive)
8,C=CCOc1ccccc1CNCc1ccc(F)cc1,-24% (inactive)
9,CCN(CC)S(=O)(=O)c1cc([N+](=O)[O-])ccc1NNC(=O)Nc1ccc(Cl)c(Cl)c1,83.8% (active)
10,CNC(=O)c1c(NC(=O)c2cccc(N3C(=O)CCC3=O)c2)sc2c1CCC2,5.2% (inactive)
11,Cc1cc(C)n(-c2nc3c(c(=O)[nH]c(=O)n3C)n2C(C)C)n1,5.7% (inactive)
12,O=C(c1cccs1)c1no[n+]([O-])c1C(=O)c1cccs1,98.1% (active)
13,Cc1cccc(CN2CCc3c([nH]c4ccccc34)C2)c1,-0.6% (inactive)
14,C/C(=N\OCc1cccc(C(=O)O)c1)c1ccc(Cl)cc1,47.4% (active)
15,Cc1ccc(-c2nc3cnccn3c2Nc2c(C)cccc2C)o1,71% (active)
16,Clc1ccccc1OCCn1cnc2ccccc21,-21.1% (inactive)
17,CCN(CCCNC(=O)c1c(C)cc(=O)oc1C)c1ccccc1,8.4% (inactive)
18,O=C(Nc1ccccc1C(F)(F)F)N1CCCCCC1,-17.1% (inactive)
19,CC1CCCCC1NC(=O)CN1C(=O)CSc2cc(S(=O)(=O)N3CCCCCC3)ccc21 (stereo not drawn),-19.4% (inactive)
20,COc1ccc(CCNC(=O)C2CC(=O)N(C3CCCCCCC3)C2)cc1OC (stereo not drawn),-23.8% (inactive)
21,CN1C(=O)S/C(=C/c2cccnc2)C1=O,-3.3% (inactive)
22,Cc1ccc(NC(=O)CCC(=O)OCC(=O)c2ccc(Oc3ccc([N+](=O)[O-])cc3)cc2)cc1C,-7% (inactive)
23,O=C(O)c1[nH]c2ccccc2c1C(c1c(F)cccc1Cl)c1c(C(=O)O)[nH]c2ccccc12,-43.4% (inactive)
24,CCn1c(=O)c(C(=O)Nc2cnccn2)c(O)c2ccccc21,7.9% (inactive)
25,Cc1ccc(S(=O)(=O)Nc2ccccc2-c2ccccc2)cc1,18.4% (inactive)

row,SMILES,inhibition
1,CCOc1ccc(NC(c2ccccc2)P(=O)(OC)OC)cc1 (stereo not drawn),73.2% (active)
2,O=C(/C=C/c1ccccc1)NCc1cccnc1,-46% (inactive)
3,Cn1ncc2c(O/N=C(\N)c3ccc(C(F)(F)F)cc3)ncnc21,-5.2% (inactive)
4,CC(C)C[C@H](NC(=O)c1nc[nH]c1C(=O)NCc1ccccc1)C(=O)OC(C)(C)C,-11.1% (inactive)
5,Cc1c(NC(=O)c2ccc(N(Cc3ccccc3)S(C)(=O)=O)cc2)c(=O)n(-c2ccccc2)n1C,-26.8% (inactive)
6,CCOc1ccc(CCNC(=O)CCC(=O)N2CCOc3ccccc32)cc1OCC,-4.6% (inactive)
7,CC1CCc2c(c3ccccc3n2C(=O)CCl)C1 (stereo not drawn),74.2% (active)
8,O=C(C1CCC(=O)N(C2CCCC2)C1)N1CCN(c2ccccc2Cl)CC1 (stereo not drawn),-2.7% (inactive)
9,O=C(c1ccccc1)C1CCN(c2ncccc2[N+](=O)[O-])CC1,-8.7% (inactive)
10,CCN(CC)S(=O)(=O)c1ccc(N2CCOCC2)c(NC(=O)c2ccc3ccccc3c2)c1,-17% (inactive)
11,Nc1nonc1-n1nnc(C(=O)N/N=C/c2ccccc2)c1CN1CCc2ccccc21,-21.6% (inactive)
12,Cn1ncc2c(O/N=C(\N)c3ccc(C(C)(C)C)cc3)ncnc21,98.4% (active)
13,Cc1cccc(N2C(=O)C3C4C=CC(CC4)C3C2=O)c1 (stereo not drawn),-21.6% (inactive)
14,Cc1ccc(C(=O)c2no[n+]([O-])c2C(=O)c2ccc(C)cc2)cc1,18% (inactive)
15,N/C(=N\OCc1ccc([N+](=O)[O-])cc1)c1ccncc1,-27.7% (inactive)
16,CCOC(=O)N1CCN(C(=O)c2cn(C)c3ccc(S(=O)(=O)N4CCOCC4)cc3c2=O)CC1,-11% (inactive)
17,c1ccc(CN2C3=NCCCN3c3ccccc32)cc1,-21.5% (inactive)
18,Cc1oc(-c2cc(F)ccc2F)nc1CN1CCN(c2cnccn2)CC1,-26% (inactive)
19,c1ccc(-c2ccccn2)nc1,-28.9% (inactive)
20,Cc1ccc(S(=O)(=O)NC(C)(C)CSc2nnc(Nc3ccccc3)s2)cc1,64.7% (active)
21,C/C(=N\O)c1ncc(C(F)(F)F)cc1Cl,-23.5% (inactive)
22,N#CCS(=O)(=O)c1ccccc1,-5.7% (inactive)
23,COc1ccc(N2CCN(C(=O)NC(=O)c3ccc(Cl)cc3)CC2)cc1,-13.4% (inactive)
24,CC1CCN(c2ccc(-c3cccs3)nn2)CC1,31.4% (active)
25,CCOC(=O)c1ccc(Nc2c(OCC)c(=O)c2=O)cc1,8% (inactive)

row,SMILES,inhibition
1,CC(C)NC(=O)CC(=O)N/N=C\c1ccccc1C(=O)O,-33.7% (inactive)
2,Cc1[nH]n(-c2cccc3ccccc23)c(=O)c1/C=N/NC(=O)c1cccc([N+](=O)[O-])c1,-8.2% (inactive)
3,COc1ccc(N)c2c1C(=O)c1ccccc1C2=O,-34.4% (inactive)
4,Cc1cccc(C)c1OCCN1C(=O)NC(C)(c2ccccc2)C1=O (stereo not drawn),-8.3% (inactive)
5,COc1cc(/C=C/C(=O)Nc2nc3ccc(S(=O)(=O)N(C)C)cc3s2)cc(OC)c1OC,28.3% (inactive)
6,Cc1cc(C)nc(NC(=O)/C=C/c2ccc(Cl)cc2Cl)c1,-58% (inactive)
7,Cc1nn(CC(=O)N2CCC(C(N)=O)CC2)c(=O)c2nn(-c3ccccc3)c(C)c12,-5.3% (inactive)
8,CCN(CC)c1ccc(/C=N/NC(=O)Nc2ccccc2)cc1,-54% (inactive)
9,CCOC(=O)Cc1c(C)nc2c(-c3ccccc3)c[nH]n2c1=O,-6.6% (inactive)
10,Cc1noc(NC(=O)c2ccc(Cl)cc2)c1Cl,-33% (inactive)
11,O=C(NC1CC2CCC(C1)N2Cc1ccco1)c1ccccc1 (stereo not drawn),-29.6% (inactive)
12,COc1cccc(N2C(=O)N(c3ccccc3Cl)C3CS(=O)(=O)CC32)c1 (stereo not drawn),-14.5% (inactive)
13,COc1ccc(-c2nc(N3CCCC3)[nH]c(=O)c2C#N)cc1,-42.4% (inactive)
14,CCC(=O)Nc1nc2ccc3sc(C)nc3c2s1,17.2% (inactive)
15,Oc1c(Br)cc(Br)cc1C=NCc1ccc(F)cc1,64.2% (active)
16,Cc1nc2nc(-c3ccc(Cl)cc3)cn2nc1C,-11.9% (inactive)
17,COc1ccc(C(=O)NCc2nnc(SCC(=O)N3CCCCC3)o2)cc1,-32.2% (inactive)
18,CN1CCCN(C(=O)c2ccc(Cl)s2)CC1,-15% (inactive)
19,Fc1ccc2[nH]c3c(N4CCN(Cc5ccc6c(c5)OCO6)CC4)ncnc3c2c1,58.2% (active)
20,O=c1c(Cl)c(NCCCO)cnn1-c1nc2ccccc2[nH]1,10.3% (inactive)
21,CCN1CCN(Cc2ccc(NC(=O)c3ccc(C)c(NC(=O)N4CCNC4=O)c3)cc2C(F)(F)F)CC1,-7.6% (inactive) and 18% (inactive)
22,O=C(N/C(=C/c1ccc(Br)cc1)C(=O)N1CCOCC1)c1ccco1,-24.4% (inactive)
23,O=C(N/N=C/c1cn(-c2cccs2)nc1-c1ccccc1)c1ccccc1Br,-30.5% (inactive)
